Mdm2-MdmX inh – inhibitors of human Mdm2/MdmX interaction | SaOS-2 split-luciferase Mdm2/MdmX complementation, luminescence | O15151+Q00987 | inhibition, % at 8 µM | AID 485346 | 330,000 compounds, 3% hits;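 active = inhibition of at least 50% at 8 µM in the primary screen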
Beta apoptosis – beta cell apoptosis inhibition. 300,000 compounds, 0.8% hits. INS-1E cytokine-induced death, ATP luminescence, 48 h; percent of positive-control rescue, neutral wells zero. protection from apoptosis, % (test concentration not listed);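 active = Every replicate reaches about 75%, or at least half do and their mean reaches it too, limit read from the data; inconclusive = At least half of replicates reach the limit but their mean does not; inactive = Under half of replicates reach the limit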;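 note: 0% = cytokine-treated negative control wells and 100% = positive control rescue; higher means more ATP so stronger rescue from cytokine killing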
CSC inhib – blocks cancer stem cells; cancer stem cell-like cells viability, luminescence; 300,000 compounds, 1.1% hits; inhibition, % at 7.5 µM; AID 2717; in the data active = inhibition above about 75%; inconclusive = no clear call, values can overlap the other calls; tested in HMLE shEcad cells
MPTP inh – permeability transition pore inhibition. AID 602449. inhibition, % at 10 µM. isolated mouse mitochondria, Ca2+ swelling absorbance, 30 min. 360,000 compounds, 1.4% hits;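 active = inhibition of 50% or more, scaled per plate between neutral and stimulator controls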;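 note: 0% = DMSO wells given calcium and 100% = 1 mM EGTA wells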
Calb FLC – affects C. albicans growth with fluconazole; C. albicans CaCi-2 (fluconazole-resistant clinical isolate) + fluconazole, Alamar Blue growth, 48 h; growth inhibition, % (concentration not given with the values); 300,000 compounds, 0.57% hits; AID 1979;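 active = growth inhibition above about 58% in most replicates, limit read from the data, passing the limit was not always enough; inconclusive = exactly half the replicates above a set limit; inactive = most replicates below a set limit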;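 note: all wells also contain fluconazole at 8 µg/ml as a sub-toxic cotreatment; 0% = median of DMSO wells and 100% = median of geldanamycin control wells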
Mdm2-MdmX conf – human Mdm2/MdmX binding inhibition, confirmed; luminescent assay; AID 489028; 10,000 compounds, 55% hits; shares compounds with Mdm2-MdmX inh; inhibition, % at 8 µM; in the data active = inhibition above about 40%
FLuc counter – counter-screen for Mdm2/MdmX inhibitors: full-length luciferase | SaOS-2 full-length luciferase counterscreen, luminescence | shares compounds with Mdm2-MdmX inh | AID 504607 | inhibition, % at 8 µM | 6,200 compounds, 77% hits;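 active = mean inhibition at 8 µM reaching about 37%, which flags the compound as non-specific, limit read from the data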;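 note: p53-null SaOS-2 cells with luciferase driven by a doxycycline-inducible promoter; compound on cells about two nights before reading with doxycycline added after day one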
The depositor's hits bear a star; u = inconclusive; x = no result shown; + = active, no number. This is a sample that favours compounds with a hit; in the whole collection about 4.8% have one here.

SMILES	Mdm2-MdmX inh	Beta apoptosis	CSC inhib	MPTP inh	Calb FLC	Mdm2-MdmX conf	FLuc counter
Cc1ccc(CNc2ncnc3ccc(-c4ccoc4C)cc23)o1	x	x	x	2.2	x	x	x
Cc1[nH]c2c(C)cccc2c1CCNC(=O)c1ccc2c(c1[N+](=O)[O-])C(=O)c1ccccc1C2=O	74.7*	-7.1	50.2	0.5	5.0	31.2	x
COc1ccc(/C=N/NC(=O)c2ccc(COCC(F)(F)C(F)F)cc2)cc1	-6.6	-0.2	-5.7	1.1	0.1	x	x
CC(=O)OCC(=O)C1=CCC2C3CCC4=CC(=O)C=CC4(C)C3(F)C(OC(C)=O)CC12C (configuration not stated)	78.5*	-29.2	-9.2	-3.0	u	49.2*	45.7*
O=C(CSc1nc(-c2ccccc2)c(-c2ccccc2)o1)NCCCO	16.1	x	14.0	5.1	14.7	x	x
COC(=O)C1C2CC3c4[nH]c5cc(OC)ccc5c4CCN3CC2CC(OC(=O)CC(C)=O)C1OC (configuration not stated)	x	x	x	-0.7	x	x	x
O=C(COC(=O)c1nc(Cl)c(Cl)c(Cl)c1Cl)c1ccc[nH]1	73.0*	x	12.4	-1.9	18.4	32.1	x
CCOc1cccc(/C=C/c2ccc3cccc(O)c3n2)c1O	66.5*	35.7	57.4	3.3	-4.0	-36.0	x
CC(=O)CSc1nc2ccc(Nc3nc(N4CCOCC4)nc(N4CCOCC4)n3)cc2s1	20.5	2.0	-7.0	3.6	5.4	x	x
O=C(CNC(=O)C(c1ccccc1)c1ccccc1)N/N=C/c1ccc(O)cc1O	69.6*	43.8	132.5*	2.3	0.1	77.4*	37.9*
O=C(Nc1cc(=O)[nH]c(=O)[nH]1)c1cc(Cl)ccc1Cl	64.0*	19.5	49.8	0.9	-12.2	55.9*	58.3*
COc1cc(-c2nc3ccccn3c2NCc2ccccc2)ccc1SC1CCCCC1	67.0*	15.9	21.5	8.2	28.6	-12.4	x
CCc1ccc(C=C2SC(=S)N(CCCC(=O)Nc3ccc(C(=O)O)cc3)C2=O)cc1	x	x	x	0.6	x	x	x
CN1CCN(S(=O)(=O)c2ccc(SCCOc3ccc(Cl)cc3)nc2)CC1	58.6*	6.0	x	-0.2	x	32.2	x
CCNC(=O)C1CCCN(C(=O)c2ccco2)CC1 (configuration not stated)	x	x	x	0.2	x	x	x
Cc1cc(C(=O)N/N=C/c2ccc3c(c2)OCO3)c(C)o1	-20.9	x	15.5	2.9	-1.4	x	x
Cc1nc2c3cc(F)ccc3n(CCN3CCCCC3)c2s1	55.6*	60.5	64.6	-0.1	4.2	56.1*	68.2*
O=C(Nc1ccc(-c2nc3ccccc3o2)cc1)c1cccnc1	-178.5	19.3	-10.2	-0.5	-6.0	x	x
C[C@@H]1[C@@H](Sc2ccccc2)CC(=O)O[C@@H]1c1ccc(-c2ccccc2)cc1	97.4*	x	19.8	0.1	11.2	62.8*	51.2*
CN(C)c1ccc(CC(=O)N2CCCC(c3cc(C(=O)Nc4ccc(F)c(Cl)c4)no3)C2)cc1 (configuration not stated)	x	x	x	14.6	x	x	x
COc1cccc(N2CCN(C(=O)c3ccc(CS(=O)c4ccc(C)cc4)o3)CC2)c1 (configuration not stated)	57.9*	16.1	56.0	-0.2	-5.7	51.5*	60.8*
CC(=O)c1cccc(Nc2nc(-c3ccccc3)cs2)c1	-350.9	-2.8	9.8	0.2	-4.5	x	x
NC(=O)c1nn(-c2ccccc2)nc1NC(=O)CN1CCCC1	13.8	-4.7	-10.5	-0.8	-11.3	x	x
CCS(=O)(=O)c1ncc(Cl)c(C(=O)Nc2ccc(C)cc2)n1	86.6*	-30.7	119.0*	0.6	2.0	78.0*	57.4*
Cc1nn(-c2ccc(Cl)cc2)c(=O)c2ccccc12	-37.2	-0.9	13.8	0.3	30.0	x	x
SMILES	Mdm2-MdmX inh	Beta apoptosis	CSC inhib	MPTP inh	Calb FLC	Mdm2-MdmX conf	FLuc counter
Cc1ccc(NCc2ccc(O)c3ncccc23)cc1	75.9*	1.8	18.0	3.1	64.2*	71.5*	66.1*
COc1ccc(-c2cc(-c3ccc(O)cc3)nc(N)c2C#N)cc1OC	58.5*	-3.5	12.3	-3.1	14.6	42.0*	100.4*
CSc1ccc(NC(=O)C2(C)CCN2C(=O)Cc2ccc(C(C)(C)C)cc2)cc1 (configuration not stated)	x	x	x	-0.5	x	x	x
CCCOc1ccccc1C1CC(=O)NC2=C1C(=O)CCC2 (configuration not stated)	58.3*	4.8	52.3	-2.0	7.5	56.0*	48.3*
CC(=O)N1CCC(C(=O)N2c3ccccc3N=C(c3ccc(C(F)(F)F)cc3)C2C(=O)NC(C)C)CC1 (configuration not stated)	x	x	x	-0.4	x	x	x
CCN(CCNC(=O)C1CCN(Cc2nc(-c3ccc(Cl)cc3)oc2C)CC1)c1ccccc1	51.1*	x	39.8	-2.8	u	54.5*	48.1*
